# According to PubChem BioAssay:
# Records with an inconclusive call do not appear. The source made the active and inactive calls.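 Rule for the calls, unless noted: active = cell viability at or below a set limit in both duplicate runs, the limit being the all-compound median minus 4 SD (cut at about 23% in these data, passing the limit was not always enough); inconclusive = no clear call, values can overlap the other calls; inactive = the rest.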
# Experiment: viability of HCT116 without oncogenic beta-catenin – human colon tumor cells, pilot screen (AID 823);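 note: 0% = wells killed by 20 µM Hyamine and 100% = untreated DMSO cell wells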
# Details: HCT116 beta-catenin knockout viability, CellTiter-Glo, 60 h; at 10 µM; hits give low values
row,SMILES,viability
1,Cc1oc(-c2cccs2)nc1CS(=O)CC(=O)NCCCN1CC(C)CC(C)C1 (stereo not given),93.9% (inactive)
2,Cc1nc(-c2ccc(S(=O)(=O)N3CCCCCC3)cc2)cs1,90.8% (inactive)
3,O=C(CN1CCN(Cc2ccccc2F)C1=O)NCCN1CCOCC1,109% (inactive)
4,O=C(NCCCN1CCc2ccccc2C1)C1CCN(c2nnc(-n3cccc3)s2)CC1,82.2% (inactive)
5,CCOC(=O)N1CCC(NC(=O)c2cc3c(C)nc4ccccc4c3o2)CC1,92.6% (inactive)
6,Cn1c(N)c(C(=O)COC(=O)Cc2ccsc2)c(=O)n(C)c1=O,93.6% (inactive)
7,NC(=O)C1CCN(C(=O)C2CCN(S(=O)(=O)c3ccccc3)CC2)CC1,102% (inactive)
8,COc1ccc(OC)c2[nH]c(=O)c(CCNC(=O)c3cc4ccccc4o3)cc12,87.8% (inactive)
9,Cc1ccc2cc(-c3noc(C4CCCO4)n3)c(=O)[nH]c2c1 (stereo not given),108% (inactive)
10,CCCCCn1c(N2CCC(Cc3ccccc3)CC2)nc2c1c(=O)[nH]c(=O)n2C,15.1% (active)
11,COC(=O)c1[nH]c2cc(OC)ccc2c1NC(=O)c1ccc2c(c1)OCO2,79.6% (inactive)
12,Cc1ccccc1NC(=O)c1ccc(S(=O)(=O)N(C)C)cc1,102% (inactive)
13,Cc1cccc(NC(=O)NCCN2C(=O)C3C4C=CC(C4)C3C2=O)c1 (stereo not given),104% (inactive)
14,COc1ccc(C2C=C(c3ccc(C)c(C)c3)Nc3ncnn32)c(OC)c1OC (stereo not given),40.4% (inactive)
15,COc1ccc(NC(=O)c2nc3nc(C)cc(C(F)F)n3n2)cc1OC,108% (inactive)
16,O=C(CC1(O)C(=O)Nc2ccccc21)c1ccccc1 (stereo not given),92.2% (inactive)
17,CCOC(=O)N1CCN(C(=O)c2cc3cc(Br)ccc3oc2=O)CC1,94.9% (inactive)
18,COc1ccc(OC)c(C2CC(=O)N3CN(c4cccc(Cl)c4C)CSC3=C2C#N)c1 (stereo not given),74% (inactive)
19,Cc1ccc(-n2nnc3c(=O)n(CC(=O)NCc4ccco4)cnc32)cc1,67.6% (inactive)
20,CSC1=NCCN1C(=O)C(C)Oc1ccccc1 (stereo not given),101% (inactive)

row,SMILES,viability
1,COc1ccc(OC)c(N(CC(=O)O)S(=O)(=O)c2ccc(OC)c(OC)c2)c1,98.9% (inactive)
2,CCC(=O)c1cc2c(cc1NC(=O)c1cccs1)OCCO2,69.2% (inactive)
3,CCn1c(C2CC(=O)N(c3ccc(C)c(C)c3)C2)nc2ccccc21 (stereo not given),86.7% (inactive)
4,C=COCCn1c(-c2nonc2N)nc2ccccc21,82.4% (inactive)
5,O=C(NC1CCCCC1)C(c1ccccc1)N1CCC2(CC1)OCCO2 (stereo not given),97.6% (inactive)
6,CCCCNc1cc(=O)n(C)c(=O)[nH]1,104% (inactive)
7,CC1Cn2c(nnc2-c2cccc(N)c2)S1 (stereo not given),98.7% (inactive)
8,Cc1nnc(NC(=O)CSc2nnc(Cc3cccn3C)n2-c2cccc(C(F)(F)F)c2)s1,98.8% (inactive)
9,CCc1c(C)nc(SCC(=O)Nc2ccc(Br)cc2)[nH]c1=O,98.3% (inactive)
10,CCc1nnc(NC(=O)C2Cc3ccccc3C(=O)O2)s1 (stereo not given),102% (inactive)
11,CCOCCn1c(CN(Cc2ccccc2)Cc2ccccc2)nc2c1c(=O)n(C)c(=O)n2C,64.7% (inactive)
12,COc1ccccc1-c1cc(N)n(S(=O)(=O)c2ccc(F)c(C)c2)n1,55% (inactive)
13,O=C(O)[C@@H](c1ccccc1)N1Cc2ccccc2C1=O,104% (inactive)
14,O=C(NCc1cccs1)c1cnc2sccn2c1=O,99.3% (inactive)
15,CC(C)(C)OC(=O)N1CCC(C(N)=O)CC1,103% (inactive)
16,Cc1ccc(C2CC(c3ccccc3C)n3nc(N)nc3N2)cc1 (stereo not given),84.6% (inactive)
17,COC(=O)C1CCN(C(c2ccc(OC)c(OC)c2)c2sc3nc(C)nn3c2O)CC1 (stereo not given),109% (inactive)
18,CCOc1ccc(Oc2nc(NCC(C)C)nc(OC)n2)nn1,94.8% (inactive)
19,OC(COc1ccc2ccccc2c1)CN1CCN(c2ccc(F)cc2)CC1 (stereo not given),81.7% (inactive)
20,Cc1ccc(O)c(NC(=O)CCC2CCCCC2)c1,89.4% (inactive)

# Experiment: viability of PTEN-null HCT116 cells – cell-based, HCT116 clonal line, CellTiter-Glo, pilot screen (AID 824;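 active = viability at or below 27.92% in each of two runs, the all-compound median minus 4 SD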;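 note: 0% = 20 µM Hyamine control and 100% = vehicle cell control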)
# Details: HCT116 PTEN-deleted viability, 60 h, at 10 µM, hits give low values
row,SMILES,viability
1,Cc1oc(-c2cccs2)nc1CS(=O)CC(=O)NCCCN1CC(C)CC(C)C1 (stereo not given),92.4% (inactive)
2,Cc1nc(-c2ccc(S(=O)(=O)N3CCCCCC3)cc2)cs1,89.7% (inactive)
3,O=C(CN1CCN(Cc2ccccc2F)C1=O)NCCN1CCOCC1,99.5% (inactive)
4,O=C(NCCCN1CCc2ccccc2C1)C1CCN(c2nnc(-n3cccc3)s2)CC1,79.4% (inactive)
5,CCOC(=O)N1CCC(NC(=O)c2cc3c(C)nc4ccccc4c3o2)CC1,91.5% (inactive)
6,Cn1c(N)c(C(=O)COC(=O)Cc2ccsc2)c(=O)n(C)c1=O,97.7% (inactive)
7,NC(=O)C1CCN(C(=O)C2CCN(S(=O)(=O)c3ccccc3)CC2)CC1,105% (inactive)
8,COc1ccc(OC)c2[nH]c(=O)c(CCNC(=O)c3cc4ccccc4o3)cc12,94.7% (inactive)
9,Cc1ccc2cc(-c3noc(C4CCCO4)n3)c(=O)[nH]c2c1 (stereo not given),100% (inactive)
10,CCCCCn1c(N2CCC(Cc3ccccc3)CC2)nc2c1c(=O)[nH]c(=O)n2C,12.8% (active)
11,COC(=O)c1[nH]c2cc(OC)ccc2c1NC(=O)c1ccc2c(c1)OCO2,81.2% (inactive)
12,Cc1ccccc1NC(=O)c1ccc(S(=O)(=O)N(C)C)cc1,94% (inactive)
13,Cc1cccc(NC(=O)NCCN2C(=O)C3C4C=CC(C4)C3C2=O)c1 (stereo not given),96.4% (inactive)
14,COc1ccc(C2C=C(c3ccc(C)c(C)c3)Nc3ncnn32)c(OC)c1OC (stereo not given),34.3% (inactive)
15,COc1ccc(NC(=O)c2nc3nc(C)cc(C(F)F)n3n2)cc1OC,102% (inactive)
16,O=C(CC1(O)C(=O)Nc2ccccc21)c1ccccc1 (stereo not given),96.7% (inactive)
17,CCOC(=O)N1CCN(C(=O)c2cc3cc(Br)ccc3oc2=O)CC1,89.7% (inactive)
18,COc1ccc(OC)c(C2CC(=O)N3CN(c4cccc(Cl)c4C)CSC3=C2C#N)c1 (stereo not given),72.1% (inactive)
19,Cc1ccc(-n2nnc3c(=O)n(CC(=O)NCc4ccco4)cnc32)cc1,63.4% (inactive)
20,CSC1=NCCN1C(=O)C(C)Oc1ccccc1 (stereo not given),99.2% (inactive)

row,SMILES,viability
1,COc1ccc(OC)c(N(CC(=O)O)S(=O)(=O)c2ccc(OC)c(OC)c2)c1,94% (inactive)
2,CCC(=O)c1cc2c(cc1NC(=O)c1cccs1)OCCO2,75.2% (inactive)
3,CCn1c(C2CC(=O)N(c3ccc(C)c(C)c3)C2)nc2ccccc21 (stereo not given),89.9% (inactive)
4,C=COCCn1c(-c2nonc2N)nc2ccccc21,74.9% (inactive)
5,O=C(NC1CCCCC1)C(c1ccccc1)N1CCC2(CC1)OCCO2 (stereo not given),95.5% (inactive)
6,CCCCNc1cc(=O)n(C)c(=O)[nH]1,96.5% (inactive)
7,CC1Cn2c(nnc2-c2cccc(N)c2)S1 (stereo not given),100% (inactive)
8,Cc1nnc(NC(=O)CSc2nnc(Cc3cccn3C)n2-c2cccc(C(F)(F)F)c2)s1,94% (inactive)
9,CCc1c(C)nc(SCC(=O)Nc2ccc(Br)cc2)[nH]c1=O,103% (inactive)
10,CCc1nnc(NC(=O)C2Cc3ccccc3C(=O)O2)s1 (stereo not given),104% (inactive)
11,CCOCCn1c(CN(Cc2ccccc2)Cc2ccccc2)nc2c1c(=O)n(C)c(=O)n2C,57.6% (inactive)
12,COc1ccccc1-c1cc(N)n(S(=O)(=O)c2ccc(F)c(C)c2)n1,64% (inactive)
13,O=C(O)[C@@H](c1ccccc1)N1Cc2ccccc2C1=O,96.7% (inactive)
14,O=C(NCc1cccs1)c1cnc2sccn2c1=O,89.9% (inactive)
15,CC(C)(C)OC(=O)N1CCC(C(N)=O)CC1,104% (inactive)
16,Cc1ccc(C2CC(c3ccccc3C)n3nc(N)nc3N2)cc1 (stereo not given),83% (inactive)
17,COC(=O)C1CCN(C(c2ccc(OC)c(OC)c2)c2sc3nc(C)nn3c2O)CC1 (stereo not given),96.9% (inactive)
18,CCOc1ccc(Oc2nc(NCC(C)C)nc(OC)n2)nn1,91.5% (inactive)
19,OC(COc1ccc2ccccc2c1)CN1CCN(c2ccc(F)cc2)CC1 (stereo not given),84.4% (inactive)
20,Cc1ccc(O)c(NC(=O)CCC2CCCCC2)c1,84.5% (inactive)
